# Laboratory results reported in PubChem BioAssay (NCI).
# This is part of a sample that, as a whole, favours compounds with a hit. Of some 79,000 tested, about 15% had one in any assay. Unmarked numbers belong to inactive results. Activity calls are given as the source filed them. No stated cut-off is given here; in the data, active means growth inhibition above about 70%; inactive means the rest.
# Experiment: NCI Yeast Anticancer Drug Screen. Data for the mlh1 strain (AID 171);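 further: 0% = growth of vehicle-treated control cultures of the same strain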
# Details: S. cerevisiae mlh1 strain growth inhibition; at 1.2 µM; active compounds read high
# Outline: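 Growth of the mutant yeast strain after compound exposure, expressed as inhibition relative to vehicle-only controls.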
row,SMILES,growth inhibition
1,CN(C)CCNC(=O)c1cccc2nc3c(ccc4ccccc43)nc12,-1%
2,O=S(=O)(CCC[C@H]1[C@@H](CCOCc2ccccc2)C2CCCN1O2)c1ccccc1 (stereo partly specified),3%
3,Nc1c([N+](=O)[O-])cc2c3c(cccc13)CC2,5%
4,CC1=Cc2ccc(C)cc2C(=O)C1=O,12%
5,C=Cc1c(C)c(O)cc2c1-c1ccc(O)c(C)c1CC2,12%
6,NCC(O)CSCc1ccc(Cl)cc1 (stereo unspecified),-5%
7,C[n+]1c(-c2ccc(NC(=O)c3ccc(C(=O)Nc4ccc(-c5cn6ccccc6[n+]5C)cc4)cc3)cc2)cn2ccccc21,2%
8,CNC(=O)OCc1c(COC(=O)NC)c(C)n(-c2ccc(Cl)c(Cl)c2)c1C,-26%
9,[O-]c1c2cc(-[n+]3c(-c4ccccc4)cc(-c4ccccc4)cc3-c3ccccc3)cc1COCCOCCOCCOCCOC2,-1%
10,C[Si](C)(C)Cc1ccccc1C(=O)O,3%

# Same assay, conditions: S. cerevisiae mlh1 strain growth inhibition; at 3.7 µM; active compounds read high
row,SMILES,growth inhibition
1,COc1ccc(/C=C2\CCc3ccccc3C2=O)cc1OC,29%
2,O=Cc1ccccc1B(O)O,14%
3,O=C(O)[C@H]1[C@@H](C2CCCCC2)O[C@@H](C2CCCCC2)O[C@H]1C(F)(F)F,-1%
4,CN(NC(=O)/C(=C/C=C/c1ccccc1)NC(=O)c1ccccc1)C1=C(Cl)C(=O)[N+](c2ccccc2)=CC1,8%
5,CCCCOc1ccc(Nc2c3ccccc3nc3ccccc23)cc1,-34%
6,N#C/C(=C1C=C/C(=N\O)C(Cl)=C\1)c1ccccc1,4%
7,COc1ccc(C(=O)OCCc2ccccc2)cc1,0%
8,Cc1c2ccncc2c(C)c2c1oc1ccccc12,16%
9,CCCC#CCOC(=O)c1cc([N+](=O)[O-])cc([N+](=O)[O-])c1,30%
10,Nc1nc(Nc2ccccc2)nc(Nc2ccccc2)n1,-2%
11,COc1ccc(/C=C2\S/C(=N/Nc3nc(-c4ccccc4)cs3)NC2=O)cc1OC,75% (active)
12,CC(O)CN1C(=O)c2cccc3cc([N+](=O)[O-])cc(c23)C1=O (stereo unspecified),4%
13,Cn1c(COc2ccc(/C=N/NC(=O)CCC(=O)N/N=C/c3ccc(OCc4c[n+]5ccccc5n4C)cc3)cc2)c[n+]2ccccc12,-2%
14,COC1=C(N=[N+]=[N-])C(=O)c2ncccc2C1=O,6%
15,CCN(CC)c1ccc(N=Nc2cc(S(=O)(=O)O)ccc2O)c(O)c1,-37%
16,O=C1C(C(O)(C(F)(F)F)C(F)(F)F)CCC1C(O)(C(F)(F)F)C(F)(F)F (stereo unspecified),7%
17,CN(C)CCNC(=O)c1cccc2nc3c(ccc4ccccc43)nc12,0%
18,O=S(=O)(CCC[C@H]1[C@@H](CCOCc2ccccc2)C2CCCN1O2)c1ccccc1 (stereo partly specified),3%
19,Nc1c([N+](=O)[O-])cc2c3c(cccc13)CC2,14%
20,CC1=Cc2ccc(C)cc2C(=O)C1=O,11%
21,C=Cc1c(C)c(O)cc2c1-c1ccc(O)c(C)c1CC2,-8%
22,NCC(O)CSCc1ccc(Cl)cc1 (stereo unspecified),-4%
23,C[n+]1c(-c2ccc(NC(=O)c3ccc(C(=O)Nc4ccc(-c5cn6ccccc6[n+]5C)cc4)cc3)cc2)cn2ccccc21,1%
24,CNC(=O)OCc1c(COC(=O)NC)c(C)n(-c2ccc(Cl)c(Cl)c2)c1C,-10%
25,[O-]c1c2cc(-[n+]3c(-c4ccccc4)cc(-c4ccccc4)cc3-c3ccccc3)cc1COCCOCCOCCOCCOC2,-1%
26,C[Si](C)(C)Cc1ccccc1C(=O)O,12%
